Experimental data taken from PubChem BioAssay (EPA / NIEHS).
Several values for one entry are separate records, joined by “and”; a condition that tells them apart may be missing. Equal entries are not always repeated. Results filed as inconclusive are left out. Activity calls are given as the source filed them. The calls were made as follows, unless noted: active = hit-call score of the fitted dose curve at least 0.9, where 1 is the maximum; inactive = score below 0.9.

What was measured:
[1] = CCTE_Shafer_MEA_acute_burst_duration_mean: CCTE's Neural Acute Assay for Mean Burst Duration, Shafer Lab (AID 2284014);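 also: hits are decreases in mean burst duration relative to DMSO controls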
How it was run: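 Acute exposure of mature rat cortical networks (DIV 13 or 15) grown on microelectrode arrays to 0.03-40 uM compound. Mean burst duration compared with the 40-min pre-dose baseline over a 40-min post-dose recording at 37 C.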

[2] = CCTE_Shafer_MEA_acute_per_burst_spike_number_mean: CCTE's Neural Acute Assay for Average Number of Spikes Per Burst, Shafer Lab (AID 2284015);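 also: hits are decreases in mean spikes per burst versus baseline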
How it was run: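 Read-out: percent change in mean spikes per burst, each well's post-exposure 40-min recording versus its own 40-min baseline. Rat cortical cultures, DIV 13 or 15, compounds 0.03-40 uM; DMSO is negative control, loss-of-signal fitting.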

[3] = CCTE_Shafer_MEA_acute_interburst_interval_mean: CCTE's Neural Acute Assay for Mean Interburst Interval, Shafer Lab (AID 2284016);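 also: percent change of mean interburst interval versus each well's own pre-dose baseline; curves fitted for decrease in interburst interval relative to DMSO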
How it was run: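 Rat cortical cultures, DIV 13/15; 20 min equilibration, 40 min baseline, compound 0.03-40 uM, 40 min re-recording, 37 C. Spikes detected at 8x rms noise (300-5000 Hz band-pass). Endpoint: % change in interburst interval, fitted in loss direction vs DMSO.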

[4] = CCTE_Shafer_MEA_acute_burst_percentage_mean: CCTE's Neural Acute Assay for Percentage of Spikes in a Burst, Shafer Lab (AID 2284017);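 as to AC50: curve fitted for loss of signal so potency reflects decreased burst percentage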
How it was run: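 Rat cortical cultures, DIV 13/15, 37 C. Spikes detected at 8x rms noise (300-5000 Hz band-pass). Burst spikes/total spikes averaged across electrodes per well; % change post- vs pre-treatment (40 min each), loss-of-signal fit vs DMSO.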

[5] = CCTE_Shafer_MEA_acute_burst_percentage_std: CCTE's Neural Acute Assay for Standard Deviation of Burst Percentage, Shafer Lab (AID 2284018);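 also: fitted in the negative direction so actives lower burst percentage SD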
How it was run: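 Primary rat cortical neurons on 16-electrode MEA wells were recorded 40 min at baseline (DIV 13 or 15), then 40 min after compound (0.03-40 uM), at 37 C. Well value is SD across electrodes of spikes-in-bursts/total spikes; endpoint is percent change, DMSO-referenced.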

[6] = CCTE_Shafer_MEA_acute_per_network_burst_spike_number_mean: CCTE's Neural Acute Assay for Average Number of Spikes in a Network Burst, Shafer Lab (AID 2284019);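 as to AC50: curve fitted for loss of signal so actives reduce spikes per network burst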
How it was run: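 Acute exposure of rat primary cortical networks (DIV 13/15) on MEAs; adaptive spike detection at 8x rms noise, 37 C. Percent change in spikes per network burst after 40 min with compound (0.03-40 uM), negative direction vs DMSO.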

[7] = CCTE_Shafer_MEA_acute_per_network_burst_electrodes_number_mean: CCTE's Neural Acute Assay for Mean Number of Electrodes in a Network Burst, Shafer Lab (AID 2284021);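 also: curves fitted for decreases only so hits reduce electrodes per burst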
How it was run: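 Rat primary cortical neurons on 16-electrode MEA wells were recorded 40 min at baseline on DIV 13 or 15, then 40 min after compound (0.03-40 uM), at 37 C. Value is percent change per well, fitted in loss direction versus DMSO.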

[8] = CCTE_Shafer_MEA_acute_network_burst_percentage: CCTE's Neural Acute Assay for Percentage of Network Bursts, Shafer Lab (AID 2284022);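 also: curves fitted for loss so actives lower network burst percentage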
How it was run: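 Primary rat cortical neurons on 16-electrode MEA wells, treated on DIV 13 or 15 with compound (0.03-40 uM); 40-min baseline and 40-min post-exposure recordings at 37 C. Value is percent change in spikes within network bursts versus baseline, DMSO negative control.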

[9] = CCTE_Shafer_MEA_acute_cross_correlation_area: CCTE's Neural Acute Assay for Area of Cross Correlation, Shafer Lab (AID 2284024);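 also: area under pooled inter-electrode spike cross-correlation near zero lag as percent change from own baseline; curves fitted for loss of cross-correlation area so actives lower synchrony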
How it was run: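 Primary rat cortical neurons on 48-well MEA plates (16 electrodes/well) were recorded 40 min at baseline on DIV 13 or 15, then 40 min with compound (0.03-40 uM) at 37 C; cross-correlation area expressed as percent change from baseline.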

[10] = CCTE_Shafer_MEA_acute_cross_correlation_HWHM: CCTE's Neural Acute Assay for Cross Correlation at Half Width at Half Maximum, Shafer Lab (AID 2284026);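 also: percent change per well from pre-dose baseline in spike cross-correlogram half width; hits are a decrease in cross-correlogram half width relative to DMSO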
How it was run: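 Primary rat cortical neurons on 16-electrode MEA wells; 40-min baseline on DIV 13 or 15, then 40-min recording with compound (0.03-40 uM) at 37 C. HWHM of spike cross-correlogram expressed as percent change from baseline per well, DMSO reference.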

[11] = CCTE_Shafer_MEA_acute_synchrony_index: CCTE's Neural Acute Assay for Synchrony, Shafer Lab (AID 2284027);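 also: network synchrony index of spontaneous spiking in primary rat cortical neurons on MEAs; fitted for loss of signal so actives lower synchrony relative to DMSO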
How it was run: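 The synchrony index is taken as percent change per well between a 40 min baseline and a 40 min recording with compound (0.03–40 uM), at 37C. Rat cortical cultures on multiwell MEAs at DIV 13 or 15, spike threshold 8× rms noise.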

[12] = CCTE_Deisenroth_AIME_384WELL_CTox_Active: Cytotoxicity Assessment (CTOX) in CCTE's 384-well Estrogen Receptor Transactivation Assay with AIME metabolic competence (metabolism positive), Deisenroth Lab (AID 2284037; active = hit-call score of the fitted dose curve at least 0.9, where 1 is the maximum;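 also: chemicals first conditioned 2 h by alginate-bound induced rat liver S9 before cells; activity means signal loss indicating cell death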)
How it was run: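 VM7Luc4E2 breast cells received medium pre-incubated 2 h with chemical over alginate microspheres holding induced male Sprague Dawley rat liver S9; viability read 24 h later by protease-substrate fluorescence. Loss of signal, bidirectional fit, 0.002–200 uM.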

[13] = molecular target: Estrogen receptor (Homo sapiens) (UniProt P03372); experiment: CCTE_Deisenroth_AIME_384WELL_LUC_Active: CCTE's 384-well Estrogen Receptor Transactivation Assay with AIME metabolic competence (ERTA luciferase; metabolism positive), Deisenroth Lab (AID 2284030; active = hit-call score of the fitted dose curve at least 0.9, where 1 is the maximum)
How it was run: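 Test chemicals (10-point series, 0.002 - 200 uM) were preincubated 2 hours with alginate-immobilized phenobarbital/beta-naphthoflavone-induced male Sprague Dawley rat liver S9; conditioned medium then went onto VM7Luc4E2 breast cells for 24 hour. Luciferase gain-of-signal fitted relative to 17beta-estradiol.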

[14] = molecular target: Estrogen receptor (Homo sapiens) (UniProt P03372); experiment: CCTE_Deisenroth_AIME_384WELL_LUC_Inactive: CCTE's 384-well Estrogen Receptor Transactivation Assay without AIME metabolic competence (ERTA luciferase; metabolism negative), Deisenroth Lab (AID 2284038; active = hit-call score of the fitted dose curve at least 0.9, where 1 is the maximum;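 also: hits raise estrogen receptor luciferase signal so potencies reflect agonists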)
How it was run: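 VM7Luc4E2 ER transactivation, luciferase bioluminescence after 24 h, using medium pre-incubated 2 h with S9-free alginate microspheres. Concentrations 0.002–200 uM; gain of signal fitted relative to 17beta-estradiol.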

[15] = CCTE_Deisenroth_AIME_384WELL_CTox_Inactive: Cytotoxicity Assessment (CTOX) in CCTE's 384-well Estrogen Receptor Transactivation Assay without AIME metabolic competence (metabolism negative), Deisenroth Lab (AID 2284039; active = hit-call score of the fitted dose curve at least 0.9, where 1 is the maximum;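 also: cell viability via live-cell protease substrate cleaved to fluorescent probe; cells exposed 24 h to medium preincubated 2 h with alginate-water beads without S9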)
How it was run: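 Metabolism-negative arm: chemicals (10-point, 0.002 - 200 uM) preincubated 2 h with alginate-water lids, medium moved onto VM7Luc4E2 cells for 24 h. Fluorescent live-cell protease readout; bidirectional curve fit.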

[16] = molecular target: Estrogen receptor (Homo sapiens) (UniProt P03372); experiment: CCTE_Deisenroth_AIME_384WELL_LUC_Shift: CCTE's 384-well Estrogen Receptor Transactivation Assay with AIME metabolic competence data shift (ERTA luciferase; difference in metabolism positive and negative), Deisenroth Lab (AID 2284041);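 also: shift is response with S9 minus without S9 so positive means metabolism raised ER signal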
How it was run: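 Here, parent compounds undergo 2 h phase I metabolism by PB/BNF-induced rat S9 before 24 h transactivation in VM7Luc4E2 cells; the curve models S9-positive minus S9-negative response over a 10-point series.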

[17] = CCTE_Shafer_MEA_dev_firing_rate_mean: CCTE's Neural Network Formation Assay for Mean Firing Rate, Shafer Lab (AID 2284031);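 as to AC50: curve fitted for loss of firing so AC50 reflects decreased mean firing rate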
How it was run: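 Spike frequency (spikes/recording length, averaged over active electrodes) was recorded on days 5, 7, 9 and 12 and collapsed to AUC; rat cortical cultures received compound continuously over 12 days of network development.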

[18] = CCTE_Shafer_MEA_dev_per_burst_spike_percent: CCTE's Neural Network Formation Assay for Percent of Spikes in a Burst, Shafer Lab (AID 2284032);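 as to AC50: fitted as a decrease in burst spike percentage below DMSO baseline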
How it was run: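 Value is trapezoidal AUC over recordings on days 5, 7, 9 and 12 of the well-mean fraction of spikes falling in single-electrode bursts; rat cortical cultures exposed continuously from plating, treatment renewed DIV 5 and 9, fitted downward against DMSO.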

[19] = CCTE_Shafer_MEA_dev_active_electrodes_number: CCTE's Neural Network Formation Assay for Number of Active Electrodes, Shafer Lab (AID 2284040; active = hit-call score of the fitted dose curve at least 0.9, where 1 is the maximum;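 as to AC50: potency for loss of active electrodes versus DMSO so lower counts are hits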)
How it was run: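 Counts electrodes per well firing at least 5 spikes/min, recorded on days 5, 7, 9 and 12 in rat cortical cultures dosed continuously from plating (treatment refreshed DIV 5, 9). Value is the area under the curve over recordings, fitted downward relative to DMSO.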

[20] = CCTE_Shafer_MEA_dev_burst_rate: CCTE's Neural Network Formation Assay for Burst Rate, Shafer Lab (AID 2284042);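 as to AC50: potency for loss of burst rate below DMSO control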
How it was run: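 Cells plated, treated day 0; recorded DIV 5, 7, 9, 12; fed and re-treated DIV 5, 9. Endpoint: bursts per recording time, active-electrode well mean, trapezoidal AUC, fitted in decreasing direction against DMSO baseline.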

Measured: AC50

Sequence of Estrogen receptor (Homo sapiens) (P03372 whole entry, looked up): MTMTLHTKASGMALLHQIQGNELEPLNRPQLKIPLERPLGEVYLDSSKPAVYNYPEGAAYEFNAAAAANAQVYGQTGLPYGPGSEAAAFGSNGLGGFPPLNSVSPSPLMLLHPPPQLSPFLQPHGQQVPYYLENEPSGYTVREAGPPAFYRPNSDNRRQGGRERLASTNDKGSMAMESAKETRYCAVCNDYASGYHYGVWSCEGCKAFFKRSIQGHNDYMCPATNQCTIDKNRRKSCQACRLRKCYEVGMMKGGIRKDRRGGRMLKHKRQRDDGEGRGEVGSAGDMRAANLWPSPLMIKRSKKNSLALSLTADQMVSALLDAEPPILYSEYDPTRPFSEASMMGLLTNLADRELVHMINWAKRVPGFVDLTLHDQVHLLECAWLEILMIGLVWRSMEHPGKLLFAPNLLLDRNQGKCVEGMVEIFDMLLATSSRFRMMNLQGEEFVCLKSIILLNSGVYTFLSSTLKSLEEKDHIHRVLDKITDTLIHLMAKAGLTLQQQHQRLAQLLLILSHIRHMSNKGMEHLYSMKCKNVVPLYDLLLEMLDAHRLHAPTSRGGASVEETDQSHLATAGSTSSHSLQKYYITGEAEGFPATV

CCCCCCC(CO)CCCC (stereo unspecified)
active: [3] 15 µM | [4] 4.14 µM | [6] 0.0509 µM | [7] 0.0774 µM | [10] 4.38 µM | [11] 4.68 µM
inactive: [1] | [2] | [5] | [8] | [9]

CC(CN=Cc1ccccc1O)N=Cc1ccccc1O (stereo unspecified)
inactive: [1] | [3] | [4] | [5] | [7] | [8] | [9] | [11]
active: [2] 15 µM | [6] 15 µM | [10] 15 µM

CCNCCO
inactive: [12]

O=C(Nc1ccc2c(O)c(N=Nc3ccc(N=Nc4ccc(S(=O)(=O)O)cc4)cc3)c(S(=O)(=O)O)cc2c1)c1ccccc1
inactive: [1] | [2] | [5] | [6] | [7] | [8] | [9] | [10]
active: [3] 15 µM | [4] 15 µM | [11] 15 µM

CC(C)CCCCCCc1ccc(OCCOCCO)cc1
inactive: [13] | [12] | [14] | [15] | [16]

C=CC(C)(O)CCC=C(C)C (stereo unspecified)
active: [3] 15 µM | [8] 0.003 µM
not listed: [13] | [14] | [16] | [17] | [18] | [19] | [20]
inactive: all other assays above

CC1(C)CCC[C@]2(C)[C@H]3CCO[C@]3(C)CC[C@@H]12
inactive: [1] | [2] | [3] | [4] | [5] | [6] | [7] | [8] | [9] | [10] | [11]

CN(C)CCOC(C)(c1ccccc1)c1ccccn1 (stereo unspecified)
inactive: [17] | [18] | [19] | [20]

CCCCC(CC)COC(C)=O (stereo unspecified)
inactive: [12]

CCC(=O)O[C@@H]1C[C@H]2CC[C@]1(C)C2(C)C
inactive: [12]

COCCOCCOCCO
inactive: [17] | [18] | [12] | [15] | [19] | [20]

COCCc1ccc(OCC(O)CNC(C)C)cc1 (stereo unspecified)
not listed: [12] | [13] | [14] | [15] | [16]
inactive: all other assays above

CN(C)C(=S)SC(=S)N(C)C
active: [8] 3.39 µM
inactive: [1] | [2] | [3] | [4] | [5] | [6] | [7] | [9] | [10] | [11]

Oc1c(Cl)cc(Cl)c(Cl)c1Cc1c(O)c(Cl)cc(Cl)c1Cl
active: [2] 0.155 µM | [3] 0.122 µM | [4] 0.163 µM | [7] 0.54 µM | [8] 0.454 µM | [9] 0.127 µM | [11] 0.203 µM | [17] 894 nM and 1.28 µM | [18] 1.16 µM and 954 nM | [19] 1.02 µM and 1.07 µM | [20] 976 nM and 688 nM
inactive: [1] | [5] | [6] | [10]

CCOC(=O)C(C#N)=C(c1ccccc1)c1ccccc1
inactive: [1] | [2] | [3] | [4] | [5] | [6] | [7] | [8] | [9] | [10] | [11]

CS(C)=O
inactive: [12]

FC(F)(F)COCC(F)(F)F
inactive: [17] | [18] | [19] | [20]

CS(=O)(=O)OCCCCOS(C)(=O)=O
inactive: [13] | [17] | [18] | [14] | [19] | [16] | [20]

CCCCCCCCCCCC(=O)OCC(O)CO (stereo unspecified)
inactive: [13] | [14] | [15] | [16]
active: [12] 0.0666 µM

OCc1cccc(Oc2ccccc2)c1
inactive: [12]

O=CN1CCOCC1
inactive: [1] | [2] | [3] | [4] | [5] | [6] | [7] | [8] | [9] | [10] | [11]
